Laboratory results taken from PubChem BioAssay (NCATS).
Inconclusive results are not listed. The source made the active and inactive calls. Calls follow the shape of the dose curve; as a rule, active = well fitted curve in the direction sought with a large enough effect; inconclusive = small, poorly fitted or top-dose-only effect, or another doubt; inactive = no such curve, though single readings can be large; an effect the other way counts as inactive or inconclusive.

What was measured:
[1] = qHTS of pediatric cancer cell lines to identify multiple opportunities for drug repurposing: Primary screen for NB1643 cells (AID 1347099); also: nearly all actives have a fitted effect of over 50% in size; also: potency is read from the fitted curve at half-maximal effect;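 as to activity change, negative = cytotoxic: plate controls were DMSO neutral control for no effect and bortezomib positive control for full effect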
In short: (§1)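 Cells plated at 500-1,000/well in growth medium, compounds added after 5 h. MIPE tested at 11 points (from 0.78 nM), NPC at 8 points (from 0.59 nM). CellTiter-Glo luminescence after 48 h; concentration-response curves from primary screen.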

[2] = qHTS of pediatric cancer cell lines to identify multiple opportunities for drug repurposing: Primary screen for LAN-5 cells (AID 1347100); also: potency is read from the fitted curve at half-maximal effect;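 as to activity change, negative = cytotoxic: plate controls were DMSO neutral control for no effect and bortezomib positive control for full effect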
In short: (§2)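 Cells (500-1,000/well) in growth media were settled 5 h at 37 degrees C, then given compounds for 48 h. Viability was read as CellTiter-Glo luminescence. Primary runs used MIPE at 11 points (0.78 nM-46 µM) and NPC at 8 points (0.59 nM-46 µM); follow-ups used 11 points.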

[3] = qHTS of pediatric cancer cell lines to identify multiple opportunities for drug repurposing: Primary screen for BT-12 cells (AID 1347101); also: nearly all actives have a fitted effect of over 25% in size; also: potency is read from the fitted curve at half-maximal effect;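 as to activity change, negative = cytotoxic: plate controls were DMSO for no effect and bortezomib positive control for full effect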
In short: (§3)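 Cells (500-1,000/well) rested 5 h, then received compounds for 48 h; metabolically active cells were measured by CellTiter-Glo luminescence. Final concentrations spanned up to 46 µM (MIPE, 11-point) or 0.59 nM-46 µM (NPC, 8-point) in primary screens, 11-point in follow-ups.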

[4] = qHTS of pediatric cancer cell lines to identify multiple opportunities for drug repurposing: Primary screen for Rh18 cells (AID 1347102); also: nearly all actives have a fitted effect of over 65% in size; also: potency is read from the fitted curve at half-maximal effect; as to activity change, negative = cytotoxic: % is scaled to controls: 0 for no effect and ±100 for the full control effect
In short: as §2

[5] = qHTS of pediatric cancer cell lines to identify multiple opportunities for drug repurposing: Primary screen for OHS-50 cells (AID 1347103); also: nearly all actives have a fitted effect of over 40% in size; also: potency is read from the fitted curve at half-maximal effect;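 as to activity change, negative = cytotoxic: plate controls were DMSO neutral control for no effect and bortezomib positive control for full effect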
In short: as §3

[6] = qHTS of pediatric cancer cell lines to identify multiple opportunities for drug repurposing: Primary screen for Rh30 cells (AID 1347107); also: nearly all actives have a fitted effect of over 75% in size; also: potency is read from the fitted curve at half-maximal effect; as to activity change, negative = cytotoxic: series mostly up to about 46 µM; % is scaled to controls: 0 for no effect and ±100 for the full control effect
In short: as §2

[7] = qHTS of pediatric cancer cell lines to identify multiple opportunities for drug repurposing: Primary screen for MG 63 (6-TG R) cells (AID 1347105); also: nearly all actives have a fitted effect of over 50% in size; also: potency is read from the fitted curve at half-maximal effect; as to activity change, negative = cytotoxic: % is scaled to controls: 0 for no effect and ±100 for the full control effect
In short: as §1

[8] = qHTS of pediatric cancer cell lines to identify multiple opportunities for drug repurposing: Primary screen for control Hh wild type fibroblast cells (AID 1347106);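 also: series mostly up to about 46 µM; % is scaled to controls: 0 for no effect and ±100 for the full control effect; a drop in luminescence marks cytotoxicity and a rise apparent proliferation; nearly all actives have a fitted effect of over 55% in size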
In short: as §2

[9] = qHTS of pediatric cancer cell lines to identify multiple opportunities for drug repurposing: Primary screen for Rh41 cells (AID 1347108); also: nearly all actives have a fitted effect of over 70% in size; also: potency is read from the fitted curve at half-maximal effect;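 as to activity change, negative = cytotoxic: series mostly up to about 46 µM; luminescence drop marks cytotoxic hits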
In short: as §1

[10] = qHTS of pediatric cancer cell lines to identify multiple opportunities for drug repurposing: Primary screen for RD cells (AID 1347104); also: nearly all actives have a fitted effect of over 55% in size; also: potency is read from the fitted curve at half-maximal effect;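 as to activity change, negative = cytotoxic: plate controls were DMSO for no effect and bortezomib for full effect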
In short: as §1

N[C@@H](CC(=O)N1CCn2c(nnc2C(F)(F)F)C1)Cc1cc(F)c(F)cc1F
active: Potency [1] 11.8 µM
inactive: Potency [2] | Potency [3] | Potency [4] | Potency [5] | Potency [6]

Cc1ccc(C(=O)N(CCCN)[C@@H](c2oc3cc(Cl)ccc3c(=O)c2Cc2ccccc2)C(C)C)cc1
active: Potency [2] 0.001 µM | Potency [3] 0.001 µM | Potency [4] 26.4 µM | Potency [5] 0.001 µM
inactive: Potency [1] | Potency [7] | Potency [8] | Potency [6]

CN(C)c1nc(Cc2ccc(NC(=O)c3ccc(C(F)(F)F)cc3)cc2)nc(N(C)C)c1CC(=O)O
inactive: Potency [1] | Potency [2] | Potency [3] | Potency [4] | Potency [5] | Potency [7] | Potency [8] | Potency [6] | Potency [9]

CC[C@H](CC#N)OC(=O)N[C@@H](C)c1cccc(NC(=O)Nc2ccc(-c3cnco3)c(OC)c2)c1
inactive: Potency [4] | Potency [9]
active: Potency [1] 0.743 µM | Potency [2] 0.662 µM | Potency [3] 0.611 µM | Potency [5] 7.69 µM

C[C@@H]1C[C@H]2[C@@H]3CCC4=CC(=O)C=C[C@]4(C)[C@@]3(F)[C@@H](O)C[C@]2(C)[C@@]1(O)C(=O)CO
inactive: Potency [1] | Potency [2] | Potency [3] | Potency [4] | Potency [5] | Potency [8] | Potency [6] | Potency [9]

C[C@@H](O)[C@H]1C(=O)N2C(C(=O)OCOC(=O)C(C)(C)C)=C(SC3CN(C4=NCCS4)C3)[C@H](C)[C@H]12
inactive: Potency [1] | Potency [2] | Potency [3] | Potency [4] | Potency [5] | Potency [7] | Potency [8] | Potency [6] | Potency [9]

CC1(C)OC2CC3C4CC(F)C5=CC(=O)C=CC5(C)C4C(O)CC3(C)[C@]2(C(=O)CO)O1 (stereo not given in full)
inactive: Potency [1] | Potency [2] | Potency [3] | Potency [4] | Potency [5] | Potency [10] | Potency [7] | Potency [6] | Potency [9]

Fc1ccc(CNc2ncnc3ccc(F)cc23)cc1
active: Potency [3] 4.32 µM | Potency [5] 6.85 µM
inactive: Potency [1] | Potency [2] | Potency [4] | Potency [7] | Potency [8]

CCN1C[C@H](C)n2c(c(O)c3c(=O)n(Cc4ccc(F)c(Cl)c4)nc(C(=O)NC)c32)C1=O
inactive: Potency [1] | Potency [2] | Potency [3] | Potency [4] | Potency [5] | Potency [10] | Potency [7] | Potency [8] | Potency [6] | Potency [9]

N#Cc1c(N(CC(=O)O)CC(=O)O)sc(C(=O)O)c1CC(=O)O
inactive: Potency [1] | Potency [2] | Potency [3] | Potency [4] | Potency [5] | Potency [10] | Potency [8] | Potency [6] | Potency [9]

Cn1cc(-c2ccc3nnc(Sc4ccc5ncccc5c4)n3n2)cn1
inactive: Potency [1] | Potency [2] | Potency [3] | Potency [4] | Potency [5] | Potency [8]

C[C@H]1O[C@@H](n2cc(F)c(=O)[nH]c2=O)[C@H](O)[C@H]1O
inactive: Potency [4] | Potency [5] | Potency [8]
active: Potency [1] 18.7 µM | Potency [2] 13.2 µM | Potency [3] 27.3 µM

COc1cc2nc(-c3cc(F)ccc3O)nc(N[C@@H]3CNC[C@@H]3C(C)(C)O)c2cc1OC
active: Potency [1] 16.6 µM | Potency [2] 13.2 µM | Potency [3] 27.3 µM | Potency [4] 18.7 µM | Potency [5] 10.9 µM | Potency [10] 33.2 µM | Potency [9] 23.5 µM

OC[C@H]1O[C@@H](O[C@H]2[C@@H](O)[C@@](O)(CO)O[C@@H]2CO)[C@H](O)[C@@H](O)[C@@H]1O
inactive: Potency [1] | Potency [2] | Potency [3] | Potency [4] | Potency [5] | Potency [10] | Potency [7] | Potency [8] | Potency [6] | Potency [9]

Nc1ccc(-c2ccc3ncc4ccc(=O)n(-c5cccc(C(F)(F)F)c5)c4c3c2)cn1
active: Potency [1] 0.418 µM | Potency [2] 0.0296 µM | Potency [3] 3.43 µM | Potency [4] 0.148 µM | Potency [5] 0.0069 µM | Potency [7] 0.0009 µM | Potency [6] 1.66 µM | Potency [9] 0.0264 µM

Cc1cc2nc3c(=O)[nH]c(=O)nc-3n(CC(O)C(O)C(O)CO)c2cc1C (stereo not given)
active: Potency [1] 23.5 µM
inactive: Potency [2] | Potency [3] | Potency [4] | Potency [5] | Potency [10] | Potency [7] | Potency [6] | Potency [9]

CO[C@H]1C=CO[C@@]2(C)Oc3c(C)c(O)c4c(O)c(c(C=NN5CCN(C)CC5)c(O)c4c3C2=O)NC(=O)C(C)=CC=C[C@H](C)[C@H](O)[C@@H](C)[C@@H](O)[C@@H](C)[C@H](OC(C)=O)[C@H]1C
inactive: activity change, negative = cytotoxic [1] 22.3% [at 9.22 µM] | activity change, negative = cytotoxic [2] -8.14% [at 9.22 µM] | activity change, negative = cytotoxic [3] 2.32% [at 11.5 µM] | activity change, negative = cytotoxic [4] -3.68% [at 9.22 µM] | activity change, negative = cytotoxic [5] -1.83% [at 11.5 µM] | activity change, negative = cytotoxic [7] -12.4% [at 9.22 µM] | activity change, negative = cytotoxic [8] -5.37% [at 9.22 µM] | activity change, negative = cytotoxic [6] -1.05% [at 9.22 µM] | activity change, negative = cytotoxic [9] -8.55% [at 9.22 µM]

O=C1CCCC(=O)C1C(=O)c1ccc(C(F)(F)F)cc1[N+](=O)[O-]
inactive: Potency [1] | Potency [2] | Potency [3] | Potency [4] | Potency [5] | Potency [10] | Potency [8] | Potency [6] | Potency [9]
